Screening results from PubChem.
GALK inhibitor: blocks human galactokinase activity; P51570; actives 0.007% (n = 270,000); Potency, µM (series often up to 57.5 µM), inactives show at the highest dose activity change, negative = inhibition, usual class: inhibitors; AID 1868; Purified GALK, Kinase-Glo residual ATP luminescence; further: potency means the concentration at half of the fitted maximal effect; on the % scale 0 is the no-effect control and ±100 the full control effect
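ATP-depletion format; final 35 uM ATP, 100 uM D-galactose, 5 nM enzyme; pH 8.0 HEPES/Mg2+ buffer; 60 min RT; luminescence read 10 min after detection reagent.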
USP2a inh: inhibitors of human ubiquitin-specific protease USP2a; O75604; USP2 core, Ub-CHOP2 coupled fluorogenic reporter, 485/531; Potency, µM (series often up to 38.3 µM), for inactives: at the top dose activity change, negative = inhibition, hits mostly inhibitors; actives 0.01% (n = 330,000); AID 463254;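 further: potency means the concentration at half of the fitted maximal effect; plate controls were DMSO wells for no effect and full inhibition by NEM control for full effect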
Target sequence (O75604 whole entry, looked up): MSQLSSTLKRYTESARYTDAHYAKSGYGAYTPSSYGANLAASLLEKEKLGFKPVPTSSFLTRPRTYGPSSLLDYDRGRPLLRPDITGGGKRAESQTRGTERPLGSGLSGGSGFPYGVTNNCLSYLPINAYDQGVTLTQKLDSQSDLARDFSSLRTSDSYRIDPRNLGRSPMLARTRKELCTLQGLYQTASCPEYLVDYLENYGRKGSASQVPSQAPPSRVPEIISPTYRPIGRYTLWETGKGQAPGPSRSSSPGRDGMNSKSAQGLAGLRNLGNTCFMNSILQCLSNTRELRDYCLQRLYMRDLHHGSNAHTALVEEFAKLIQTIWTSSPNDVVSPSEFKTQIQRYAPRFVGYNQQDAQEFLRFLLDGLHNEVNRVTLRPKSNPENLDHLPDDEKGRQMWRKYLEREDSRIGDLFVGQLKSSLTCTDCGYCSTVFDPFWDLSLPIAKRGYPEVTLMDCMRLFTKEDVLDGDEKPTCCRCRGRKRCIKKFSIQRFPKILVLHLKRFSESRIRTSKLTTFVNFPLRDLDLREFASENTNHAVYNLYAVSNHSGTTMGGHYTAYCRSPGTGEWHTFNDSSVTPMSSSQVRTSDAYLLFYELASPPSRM
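Cell-free coupled assay: 10nM USP2 core preincubated 30min RT with compound in Tris-HCl pH 8.0/CaCl2/CHAPS buffer, then 25nM Ub-CHOP2 and 25nM reporter substrate; fluorescence (Ex 485/Em 531) read after 60min RT, normalized to NEM inhibition, concentration-response curves fitted.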
D1 ag: human D1 receptor agonism | HEK293 T-REx D1 cells, calcium flux, agonist mode | activation, % at 2 µM | actives 1% (n = 360,000); in the data active means activation above about 30%; further: 0% is about no effect
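Agonism was scored from calcium flux recorded over 180 s (1 read/s) after pintool compound addition, following a 10-cycle baseline. Cells were inducible force-coupled HEK293 TREx D1, plated overnight at 30 C and loaded with no-wash calcium dye.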
Eya2 phos inh: blocks the phosphatase activity of human Eya2; AID 488837; recombinant Eya2, OMFP fluorescence dephosphorylation (OMFP is methylfluorescein phosphate); Potency, µM (doses to about 76.9 µM), for the others: at the highest dose activity, negative = inhibition, hits mostly inhibitors; actives 0.006% (n = 330,000); O00167; further: potency means the concentration at half of the fitted maximal effect; on the % scale 0 is the no-effect control and ±100 the full control effect
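Eya2 protein (added as 0.2 uM solution) was preincubated with compound for 10 min at ambient temperature in 50 mM HEPES pH 7.5, 50 mM NaCl, 5 uM MgCl2, 0.05% BSA, 1 mM DTT. OMFP (added at 50 uM) then reacted 10 min; fluorescence read at 485/525 nm.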
D1 antagonist: blocks dopamine activation of the human D1 receptor | activity change, negative = inhibition, % at 10 µM | HEK293 TREx D1 cells, calcium flux, dopamine EC80; active compounds read low | actives 3.2% (n = 360,000) | AID 504652 | P21728; in the data active means activity change below about -30%; further: on the % scale 0 is the no-effect control and ±100 the full control effect
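HEK293 T-REx cells expressing inducible, force-coupled D1 receptor; no-wash Ca dye, 30–90 min RT. Cmpd → 180 s read at 1 Hz → EC80 DA → 180 s read.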
D1 PAM: human D1 dopamine receptor positive modulation. actives 0.036% (n = 360,000). HEK293 TREx D1 cells, calcium flux, dopamine EC20 potentiation. potentiation, % at 10 µM; in the data active means potentiation above about 30%; further: 0% is about no effect
An asterisk follows results filed as active; ? = inconclusive; / = not tested or not shown; ! = not confirmed by another sample. Sampled rows, rich in hits. Any-hit rate of the full collection: about 3.9%. Unless noted, the call rests on the fitted dose curve; in most records, active means well fitted inhibition curve with a large enough effect; inconclusive means small, poorly fitted or top-dose-only effect, or effect the other way; inactive means flat fitted curve, though single readings scatter.

SMILES	GALK inhibitor	USP2a inh	D1 ag	Eya2 phos inh	D1 antagonist	D1 PAM
COc1ccc(/C=C/C(=O)c2ccc(C(=O)/C=C/c3ccc(OC)c(OC)c3)cc2)cc1OC	-1.0%	-0.9%	27.4	6.1%	-18.7	-3.8
O=C(CCNS(=O)(=O)c1cccc2nonc12)Nc1ccc(F)cc1	/	/	0.7	/	-3.6	0.1
c1ccc(-c2cncnc2)cc1	/	0.5%	2.0	-7.6%	-31.8*	2.2
COc1ccc(CCNC(=O)CCS(=O)(=O)c2cc3c(cc2Cl)NC(=O)CO3)cc1OC	/	/	1.7	/	0.2	-2.9
Cc1ccc(S(=O)(=O)N2CCOCC2)cc1NC(=O)c1cc([N+](=O)[O-])ccc1N1CCOCC1	/	-0.8%	-1.6	12.5%	-68.6*	-0.3
Cc1ccc2oc(-c3cccc(NC(=O)c4ccc(N5CCC(C)CC5)c([N+](=O)[O-])c4)c3)nc2c1	/	/	-0.2	/	-2.5	-1.9
COCCN(Cc1nc2ccccc2c(=O)[nH]1)C(=O)c1cccc(S(=O)(=O)N2CCCC2)c1	/	0.6%	1.6	-12.1%	-55.2*	0.2
O=C(NCC(O)c1ccccc1)c1ccc(Cl)c(S(=O)(=O)N2CCCC2)c1 (configuration not stated)	/	1.3%	13.9	-21.0%	-31.0*	-8.7
CCn1c(=O)c(C(=O)NNC(=O)c2ccccc2F)c(O)c2ccccc21	-1.0%	-0.1%	83.5*	3.0%	-41.8*	-1.4
O=C(N/N=C\c1c(O)ccc2ccccc12)c1ccc(Cn2cccn2)o1	/	5.2%	28.7	15.6%	-30.2*	-2.7
CCSc1nnc([C@H](Cc2ccccc2)NC(=O)OC(C)(C)C)o1	-2.0%	5.2%	1.2	8.0%	/	-0.8
O=C(Oc1ccc(OC(=O)C2CCC2)cc1)C1CCC1	1.2%	1.0%	2.4	-1.6%	-35.6*	-0.4
CC1=C(C(=O)Nc2cccc(Cl)c2C)C2(CCCCCC2)OC1=O	/	/	-0.6	/	-7.4	1.8
Cc1cccc(Cn2c(=O)n(CCCCC(=O)NCc3ccc4c(c3)OCO4)c(=O)c3ccccc32)c1	/	/	-2.4	/	4.6	0.6
NC(=O)c1ccc([N+](=O)[O-])cc1SCc1ccccc1	-3.3%	0.7%	1.7	2.2%	2.4	2.4
Cc1ccc(NC(=O)C2CC(=O)N/C(=N/N=C/c3ccco3)S2)cc1 (configuration not stated)	-0.5%	4.5%	0.1	3.1%	15.5	-7.3
O=C1/C(=C/c2cccs2)CCC/C1=C\c1cccs1	-7.3%	0.0%	10.7	-0.2%	3.3	-2.1
COc1ccc(CNC2CCSc3ccccc32)cc1OC (configuration not stated)	-0.8%	-4.2%	2.4	-6.9%	-32.1*	-3.0
Cc1oncc1C(=O)Nc1ccc(C(F)(F)F)cc1	-1.5%	-1.9%	4.6	-3.1%	-67.5*	-4.9
Cc1ccsc1CCN1C(=O)N(c2ccccc2)C(=O)C1CC(=O)Nc1ccc(Cl)cc1 (configuration not stated)	/	/	9.4	/	-35.7*	-4.8
CCCOC(=O)c1ccc(NC(=O)c2cc(=O)[nH]c3ccccc23)cc1	3.2%	-7.2%	4.6	7.8%	-33.0*	-2.4
COc1ccc(S(=O)(=O)c2c(Nc3ccccc3F)sc(C(=O)c3cccc(OC)c3)c2N)cc1	/	/	80.0*	/	-0.1	-1.2
Cc1ccc(S(=O)(=O)CC(=O)N2CCN(c3nc4c(F)cccc4s3)CC2)cc1	/	/	56.4*	/	/	-1.6
O=C1NC(=O)C(c2ccccc2[N+](=O)[O-])=C1Nc1ccc(O)c(Cl)c1	/	-3.1%	1.2	8.5%	-37.8*	-10.4
O=C(O)c1ccc(N/N=C/C=C/c2ccc([N+](=O)[O-])o2)cc1	8.5%	-7.4%	56.3*	8.0%	-5.1	1.4
SMILES	GALK inhibitor	USP2a inh	D1 ag	Eya2 phos inh	D1 antagonist	D1 PAM
CCCCCC(=O)NNC(=O)c1c(O)c2ccccc2n(CC)c1=O	0.9%	-0.3%	0.5	-9.5%	-28.2	-4.5
CCN1CCN(c2ccc(S(=O)(=O)N3CCCCC3)cc2NC(=O)COc2ccc(Cl)cc2)CC1	/	-1.2%	0.3	-11.7%	-43.0*	-5.3
CCC1CCCCN1C(=O)c1cc(COc2ccc3ncccc3c2)on1 (configuration not stated)	-2.7%	3.1%	12.3	6.9%	-42.0*	-4.5
CC(C)CN(c1ccccc1)S(=O)(=O)c1nnc(NC(=O)C(C)C)s1	3.2%	3.5%	3.2	-10.9%	-40.6*	-3.9
O=c1oc2c(CN3CCCCC3)c(O)ccc2cc1-c1nc2ccccc2[nH]1	-0.1%	?	136.0*	?	-17.8	-1.9
CCOc1ccccc1N/C(=C(/C(Cl)=C(Cl)Cl)[N+](=O)[O-])n1cncn1	1.1%	-7.1%	1.1	-1.9%	-38.7*	-10.8
CCOc1ccc(NC(=O)C2CCN(S(=O)(=O)c3ccc4c(c3)CC(C)N4C(C)=O)CC2)cc1 (configuration not stated)	-0.4%	4.1%	2.2	-0.1%	10.4	-4.5
CC(C)CN(CC(C)C)S(=O)(=O)c1ccc(C(=O)Nc2sc3c(c2C(N)=O)CC(C)(C)NC3(C)C)cc1	/	/	-2.8	/	-8.0	1.9
O=C(/C=C/c1ccco1)Nc1ccc(Cl)c(-c2nc3cc(Cl)ccc3o2)c1	/	/	7.3	/	-18.5	-1.9
COc1ccc(S(=O)(=O)c2cn(CC(=O)Nc3ccccc3)c3ccc(Cl)cc3c2=O)cc1	/	/	6.2	/	-44.8*	1.4
Cc1c(-c2nc(-c3ccc4c(c3)OCO4)no2)nnn1-c1cccc(C(F)(F)F)c1	/	/	1.7	/	-9.5	-3.1
CC(=O)N1N=C(c2ccc(C)cc2)CC1c1ccco1 (configuration not stated)	9.1%	1.3%	-2.7	-1.5%	/	-1.4
CC(=O)N1N=C(c2ccc(Cl)cc2)OC1c1ccc(C(C)C)cc1 (configuration not stated)	/	2.5%	3.9	-8.0%	-18.5	-1.9
CCOC(=O)C1(CCc2ccccc2)CCN(Cc2cc(OC)c(OC)cc2OC)CC1	4.0%	-1.2%	3.9	-13.1%	-36.7*	1.9
COc1ccc(NS(=O)(=O)c2ccc(-c3coc(C)n3)cc2)c(OC)c1	-0.9%	0.2%	8.1	-2.6%	-32.6*	-7.8
Cc1ccc(S(=O)(=O)Nc2cc(=O)[nH]c(SCc3ccccc3Cl)n2)cc1	/	0.9%	12.4	-1.1%	-31.5*	-7.8
COc1cc(C2CC(=O)Oc3c(C(CCN4CCOCC4)c4ccc(N(C)C)cc4)c(OC)cc(OC)c32)cc(OC)c1OC (configuration not stated)	-1.4%	2.7%	2.5	-6.9%	36.4	-1.4
CCCOc1ccc(-c2nonc2NC(=O)c2cc(OC)c(OC)c(OC)c2)cc1OCCC	/	/	38.1*	/	-1.0	-2.0
COc1cccc(NC(=O)C2CCCN(S(=O)(=O)c3cccc4cccnc34)C2)c1 (configuration not stated)	-1.2%	0.6%	1.3	6.0%	-34.9*	-2.3
Cc1ccc(-c2nnc(Nc3ccc(Cl)c(Cl)c3)c3ccccc23)cc1S(=O)(=O)NCCO	/	/	5.8	/	-49.2*	-1.6
COCCN1C(=O)/C(=C/c2ccc(N3CCCC3)cc2C)SC1=S	6.4%	13.7%	224.1*	0.2%	-9.2	4.3
